Screening data as filed in PubChem.
The full list was thinned out, with hits kept by preference.
Pf Dd2 growth: blocks in vitro growth of P. falciparum Dd2 | P. falciparum Dd2 growth, SYBR Green, 72 h | Potency, µM (series often up to 28.9 µM), for the others: at the top dose activity, negative = inhibition, most hits filed as inhibitors | actives 4.3% (n = 120,000); active = well fitted inhibition curve with a large enough effect;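 note: plate controls were DMSO vehicle for no effect and reference drug for full effect; nearly all actives have a fitted effect of over 65% in size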
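Readout: SYBR Green fluorescence, 485 nm excitation, 535 nm emission, after ~16 h lysis at 37C. Before that, Dd2-infected red cells (2.5% hematocrit) grew 72 h with compound, 29 uM top final concentration.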
Active calls of the source: *; [ ] = dose if it differs, or a comment. Potency is the fitted concentration of half-maximal effect.

What do the screens show for `O=C(c1ccc(Cl)cc1)N1CC2(CCN(C3COC3)C2)Cc2ccccc21` (stereo not given)?
Pf Dd2 growth: -23%

What do the screens show for `COc1cccc(-c2ccccc2NC(=O)C2CCN(Cc3ccccc3F)CC2)c1`?
Pf Dd2 growth: -19%

What do the screens show for `O=C(Nc1ccccc1)c1nc2c(o1)CCN(Cc1ccccc1)CC2`?
Pf Dd2 growth: inactive

How did COc1ccc(F)cc1S(=O)(=O)NC1CCc2nnc(C)n2CC1 (stereo not given) do in these assays?
Pf Dd2 growth: 33%

What do the screens show for `Cc1ccccc1N1Cc2c(NCC3CC3)ncnc2N(C)CC1=O`?
Pf Dd2 growth: -3%

How did Cc1cc(=O)c(C(=O)N2CCCn3nc(CO)cc3C2)cn1C do in these assays?
Pf Dd2 growth: -11%

How did CCn1c(C(=O)N2CCC(C(=O)NCCc3ccccc3)CC2)cc2sccc21 do in these assays?
Pf Dd2 growth: -23%

How did O=C(NCC1Cn2cccc2C(=O)N1Cc1ccccc1)NC1CCCC1 (stereo not given) do in these assays?
Pf Dd2 growth: -14%

How did COc1ccc(C(CNC(=O)c2oc3ccccc3c2C)N2CCCCC2)cc1 (stereo not given) do in these assays?
Pf Dd2 growth: 24%

How did CC(C)N1C[C@@H]2C[C@H]1C(=O)N(Cc1ccc(OC(F)(F)F)cc1)c1ccccc1O2 do in these assays?
Pf Dd2 growth: 11µM*

Results for CO[C@@H]1CO[C@H]2[C@@H]1OC[C@@H]2NC(=S)Nc1ccc(Cl)cc1 ?
Pf Dd2 growth: 24%[44.1 µM]

What do the screens show for `Cc1ccccc1CN1Cc2nc(-c3cncnc3)ccc2OCC1=O`?
Pf Dd2 growth: -6%[44.1 µM]

What do the screens show for `COc1ccc(C(=O)N2CCCC(CO)CCNC(=O)CC2)cn1` (stereo not given)?
Pf Dd2 growth: -10%

How did CC1CCN(C(=O)C2CCCN(c3cnn(C)c(=O)c3)C2)CC1 (stereo not given) do in these assays?
Pf Dd2 growth: inactive

How did CCCCN(C)CC(O)Cn1cc(/C=C/C(=O)c2ccc(OCC)cc2)c2ccccc21 (stereo not given) do in these assays?
Pf Dd2 growth: 3.5µM*

What do the screens show for `CCCOC1CCCN(C(=O)c2ccc3nc(-c4ccc(F)cc4)cn3c2)C1` (stereo not given)?
Pf Dd2 growth: -18%

How did COc1ccc(OC)c(CNCc2c(C(=O)O)n(Cc3ccccc3)c3cc(OC)ccc23)c1 do in these assays?
Pf Dd2 growth: inactive

How did Cc1nnc(N2CCC(C(=O)NCCc3ccccc3)CC2)c2nn(-c3ccccc3)c(C)c12 do in these assays?
Pf Dd2 growth: -16%

Results for COc1ccc2cc(C(=O)N3CCc4nn(C)c(=O)n4CC3)[nH]c2c1 ?
Pf Dd2 growth: 21%

Results for O=C(c1cccc(OC2CN(Cc3ccc(F)cc3Cl)C2)c1)N1CCOCC1 ?
Pf Dd2 growth: inactive

What do the screens show for `Cc1cccc(CN2C(=O)c3ccccc3S(=O)(=O)c3ccc(C(=O)OCC4CCCO4)cc32)c1` (stereo not given)?
Pf Dd2 growth: 11%

Results for Cc1nc(NC(=O)C2CC(=O)N(c3n[nH]c4cc(Br)ccc34)C2)sc1C (stereo not given) ?
Pf Dd2 growth: -24%

What do the screens show for `CN(Cc1ccccc1)c1ncc2c(n1)CC(C)(C)CC2NC1CCOCC1` (stereo not given)?
Pf Dd2 growth: inactive

Results for CCCc1nn(-c2ccccc2C)c(OC(C)=O)c1-c1ccc(NC(=O)CC)cc1 ?
Pf Dd2 growth: inactive

What do the screens show for `COc1ccc(CNC(=O)CSc2ncc3c(n2)-c2ccc(Cl)cc2N(Cc2ccc(F)cc2)S3(=O)=O)cc1OC`?
Pf Dd2 growth: 11µM*

Results for COc1ccccc1-c1noc(-c2nc(-c3ccncc3)no2)n1 ?
Pf Dd2 growth: -8%

Results for CCOC(=O)C1=C(CN(CC)Cc2ccccc2)NC(=O)NC1c1ccc(OC)cc1 (stereo not given) ?
Pf Dd2 growth: inactive

How did COc1cccc(C(=O)N2CCn3c(nnc3C3CC3)C2)c1 do in these assays?
Pf Dd2 growth: 7%[44.1 µM]

Results for C[C@H]1CCCN1C(=O)c1nnc(CNc2ccccc2Cl)n1-c1ccccc1 ?
Pf Dd2 growth: -7%[44.1 µM]

How did Cn1nc(C(=O)N2CCOCC(O)(CN3CCCC3)C2)ccc1=O (stereo not given) do in these assays?
Pf Dd2 growth: 2%

How did O=C(Cn1cccc1-c1nc(-c2ccccc2)no1)Nc1cccc(Cl)c1 do in these assays?
Pf Dd2 growth: 2.5µM*

What do the screens show for `Cc1ccc(C)c(N2CCN(C(=O)c3cn(CC(C)C)c(=O)c4c3c3ccccc3n4C)CC2)c1`?
Pf Dd2 growth: 2.5µM*

Results for CC(C)CNC(=O)C1CCc2ncc(-c3ccsc3)n2C1 (stereo not given) ?
Pf Dd2 growth: inactive

Results for Fc1ccc(-c2noc([C@@H]3CCCN3Cc3ccc(Cl)cc3)n2)nc1 ?
Pf Dd2 growth: inactive

What do the screens show for `O=C1NCc2ccccc2CC12CCCN(Cc1cc(F)ccc1O)C2` (stereo not given)?
Pf Dd2 growth: 8.9µM*

What do the screens show for `COCc1cc(C[C@@H]2C[C@H](NC(=O)c3ccco3)C2(C)C)no1`?
Pf Dd2 growth: 10µM*

Results for Cc1cn2nc(C(=O)NCCc3cccs3)cc2c(N2CCCC2)n1 ?
Pf Dd2 growth: 7.1µM*

Results for Cc1noc(-c2cn(C3CCN(C(=O)c4ccco4)CC3)nn2)n1 ?
Pf Dd2 growth: -12%

Results for COc1ccc(C2C(C(=O)Nc3ccccc3)=C(C)Nc3nc(SCC(=O)c4ccc(C)cc4)nn32)cc1 (stereo not given) ?
Pf Dd2 growth: 30%

How did COc1ccc(-c2cc(C[C@@H]3CC[C@H](O)[C@@H](CNC(=O)Nc4ccccc4)O3)no2)cc1 do in these assays?
Pf Dd2 growth: inactive

What do the screens show for `COc1cc(F)ccc1-c1cc(-c2c(C)noc2C)cc2c1C(=O)N(C)C2`?
Pf Dd2 growth: inactive

What do the screens show for `COCCN1C(=O)[C@H]2CN(Cc3ccc(C)c(C)c3)C[C@H]2C1=O`?
Pf Dd2 growth: 28%

What do the screens show for `O=S(=O)(c1cccnc1)N1CCc2onc(-c3cccc4ccccc34)c2C1`?
Pf Dd2 growth: -17%

How did COc1ccc(NC(=O)CCC2CCCN(C(=O)c3ccccc3SC)C2)cc1Cl (stereo not given) do in these assays?
Pf Dd2 growth: inactive

Results for COc1ccccc1CC(=O)N1CCC[C@H]1c1nc(-c2ccccc2Cl)no1 ?
Pf Dd2 growth: inactive

Results for O=C(Cc1ccsc1)NC1CCCN(c2cc(-c3ccccc3)[nH]n2)C1 (stereo not given) ?
Pf Dd2 growth: -5%

How did CCC1Oc2ccc(NC(=O)c3ccc(C#N)cc3)cc2CN(Cc2ccccc2F)C1=O (stereo not given) do in these assays?
Pf Dd2 growth: -16%

Results for Cc1ccc(NC(=O)N2CCc3c(C(=O)NCCc4ccccn4)cccc32)cc1 ?
Pf Dd2 growth: -18%

Results for Cc1ccc2nc(C3CCN(Cc4cccc(Cl)c4)CC3)[nH]c(=O)c2c1 ?
Pf Dd2 growth: 1%

How did O=C(NCc1cc(F)ccc1F)C1CN(S(=O)(=O)c2cccnc2)CC12CCCCC2 (stereo not given) do in these assays?
Pf Dd2 growth: 2.8µM*

Results for COC(=O)c1ccc(CN2C(=O)[C@@H]3C[C@@H](O)CN3C3(CN(C4CCN(C(C)=O)CC4)C3)C2=O)cc1 ?
Pf Dd2 growth: 40%

What do the screens show for `COc1cccc(CN2CCC3(C2)C(=O)N(C)C(=O)N3C)c1` (stereo not given)?
Pf Dd2 growth: 20%

Results for Cn1ccc(CN2CCn3c(nn(-c4ccc(F)cc4F)c3=O)C2)c1 ?
Pf Dd2 growth: 8.9µM*

What do the screens show for `COCCc1noc(C2CN(C(=O)Nc3ccc(C)c(C)c3)C2)n1`?
Pf Dd2 growth: -14%

How did COc1ccc(Cn2c(-c3ccc(Cl)cc3)nc(C)c(CCO)c2=O)cc1F do in these assays?
Pf Dd2 growth: -23%
